Experimental data as given in the supplement of paper PMC12669032.
Unmarked numbers belong to inactive results.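 The calls were made as follows: active = AUC reduced over 20% with Padj below 0.05 in at least 2 of 3 replicates; inactive = otherwise.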

Columns and labels:
Assay in all cases: growth AUC relative to DMSO control (median of replicates) (fraction); higher = more growth (less inhibition), active = hit call of the paper
Conditions in all cases: 20 µM; 24 h
[1] = tested on: Coprococcus comes
Procedure, shortened: (§1)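 Gut bacterial monocultures were grown anaerobically at 37 °C in mGAM from a starting OD600 of 0.05 with 20 µM compound (1% DMSO), in round-bottom 96-well plates under pierced gas-permeable seals, and OD600 was read hourly for 24 h. With the minimum OD set to 0, area under the growth curve was normalised to the plate median of solvent-only wells, or to row and column medians on the industrial chemical plate. Each value is the median of three biological replicates grown on separate days.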

[2] = tested on: Escherichia coli ED1a
Procedure, shortened: as §1

[3] = tested on: Escherichia coli IAI1
Procedure, shortened: as §1

[4] = tested on: Eubacterium rectale
Procedure, shortened: as §1

[5] = tested on: Fusobacterium nucleatum subsp. animalis
Procedure, shortened: as §1

[6] = tested on: Lactobacillus gasseri
Procedure, shortened: as §1

[7] = tested on: Lactobacillus paracasei
Procedure, shortened: as §1

[8] = tested on: Odoribacter splanchnicus
Procedure, shortened: as §1

[9] = tested on: Parabacteroides distasonis
Procedure, shortened: as §1

[10] = tested on: Parabacteroides merdae
Procedure, shortened: as §1

Row | Structure (SMILES) | growth AUC [1] | growth AUC [2] | growth AUC [3] | growth AUC [4] | growth AUC [5] | growth AUC [6] | growth AUC [7] | growth AUC [8] | growth AUC [9] | growth AUC [10]
1 | CON(C)C(=O)Nc1ccc(Br)c(Cl)c1 | 1.03 | 0.958 | 1.04 | 0.867 | 0.886 | 1.13 | 0.989 | 0.998 | 1.01 | 0.967
2 | CN(C)NC(=O)CCC(=O)O | 0.998 | 0.988 | 1.01 | 0.926 | 0.956 | 1.01 | 1.02 | 0.989 | 1.03 | 1.02
3 | CSc1nc(NC(C)C)nc(NC(C)C)n1 | 0.999 | 1.01 | 0.976 | 0.917 | 0.922 | 1.12 | 0.944 | 0.981 | 1.02 | 0.991
4 | N#Cc1c(O)c(Cl)c(Cl)c(C#N)c1Cl | 1.02 | 0.989 | 0.987 | 0.938 | 0.868 | 1.02 | 0.986 | 0.912 | 1.03 | 0.994
5 | COP(=S)(OC)SC(CC(=O)O)C(=O)O (stereo not given) | 1.01 | 1.02 | 0.974 | 0.884 | 1.01 | 1.03 | 0.972 | 1.14 | 0.956 | 0.976
6 | CC(C)[C@@H](Nc1ccc(C(F)(F)F)cc1Cl)C(=O)OC(C#N)c1cccc(Oc2ccccc2)c1 (stereo not given in full) | 0.988 | 1 | 1.05 | 1.04 | 1.06 | 1.02 | 1.04 | 1.05 | 1.09 | 1.03
7 | N#Cc1nn(-c2c(Cl)cc(C(F)(F)F)cc2Cl)c(N)c1S(=O)(=O)C(F)(F)F | 0.968 | 1.04 | 1.02 | 0.945 | 1.01 | 1.01 | 0.929 | 0.978 | 0.904 | 0.97
8 | COC(=O)COc1ccc(Cl)cc1Cl | 0.98 | 0.968 | 0.968 | 1.21 | 0.946 | 0.915 | 1.04 | 1.14 | 0.931 | 0.964
9 | CC(C)N(C(=O)CCl)c1ccccc1 | 0.961 | 0.982 | 1.02 | 0.923 | 0.911 | 1.17 | 0.946 | 0.942 | 0.992 | 0.982
10 | C=CCOC(=O)C(C)(C)OC(=O)c1cc(-n2c(=O)cc(C(F)(F)F)n(C)c2=O)ccc1Cl | 1 | 0.998 | 1.02 | 1.05 | 1.09 | 0.871 | 1.01 | 0.913 | 0.811 | 0.962
11 | COc1cc(OC)nc(NC(=O)[N-]S(=O)(=O)c2ncccc2OCC(F)(F)F)n1.[Na+] | 0.957 | 0.993 | 0.982 | 1.04 | 1.08 | 0.9 | 1.04 | 0.932 | 1.03 | 0.974
12 | C=CCNC(=O)c1c([Si](C)(C)C)sc(C)c1C | 0.984 | 0.972 | 1.01 | 0.967 | 0.894 | 1.05 | 0.986 | 0.97 | 1.01 | 0.973
13 | CC(C)(C)C(=O)C(Oc1ccc(Cl)cc1)n1cncn1 (stereo not given) | 1.03 | 1.02 | 1.02 | 1.05 | 0.974 | 1.05 | 1.02 | 1.04 | 1.03 | 0.985
14 | CC1(C)[C@H](C(=O)O[C@H](C#N)c2cccc(Oc3ccccc3)c2)[C@@H]1C=C(Br)Br | 0.985 | 0.991 | 0.979 | 1.11 | 0.922 | 0.926 | 0.986 | 1.03 | 0.972 | 0.921
15 | COP(=S)(OC)SCN1C(=O)c2ccccc2C1=O | 1 | 1 | 0.991 | 0.967 | 0.947 | 1.11 | 0.986 | 0.968 | 0.982 | 0.988
16 | Cc1[nH]c(=O)n(C(C)(C)C)c(=O)c1Cl | 0.999 | 0.983 | 0.942 | 1.01 | 0.978 | 0.927 | 1.06 | 1.02 | 0.968 | 0.995
17 | CN/C(=N\[N+](=O)[O-])NCc1cnc(Cl)s1 | 1.01 | 1.02 | 1 | 1.07 | 1.09 | 0.959 | 1 | 1.02 | 0.965 | 0.975
18 | CC(Oc1ccc(Oc2nc3ccc(Cl)cc3o2)cc1)C(=O)O (racemic) | 1.05 | 1.02 | 0.997 | 1.03 | 1.12 | 1.04 | 1.07 | 0.923 | 1.04 | 0.97
19 | Cn1cc(-c2ccccc2)c(=O)c(-c2cccc(C(F)(F)F)c2)c1 | 1.02 | 0.978 | 0.968 | 0.998 | 0.907 | 0.963 | 0.983 | 0.974 | 0.999 | 0.943
20 | CC1(C)C(/C=C(\Cl)C(F)(F)F)C1C(=O)OC(C#N)c1cccc(Oc2ccccc2)c1 (stereo not given) | 1.01 | 1.05 | 1.02 | 1.03 | 1.12 | 0.895 | 1.08 | 0.878 | 1.03 | 1.03
21 | O=C1C=C(N(Cc2ccc(Cl)nc2)CC(F)F)CO1 | 1.02 | 0.971 | 0.994 | 0.959 | 1.05 | 1 | 0.869 | 1.01 | 0.999 | 1.01
22 | C#CCOS(=O)OC1CCCCC1Oc1ccc(C(C)(C)C)cc1 (mixture of isomers) | 1.02 | 1.03 | 0.968 | 1 | 1.05 | 0.928 | 0.987 | 0.946 | 0.964 | 0.933
23 | CCOC1Oc2ccc(OS(C)(=O)=O)cc2C1(C)C (stereo not given) | 0.943 | 0.949 | 0.964 | 1.16 | 0.903 | 0.891 | 0.98 | 1.15 | 0.879 | 0.927
24 | N#Cc1cc(Br)c(O)c(Br)c1 | 0.996 | 0.907 | 0.773 (active) | 1.28 | 0.864 | 0.903 | 0.988 | 1.1 | 0.915 | 0.94
25 | C#CCOc1ccc(CCNC(=O)C(OCC#C)c2ccc(Cl)cc2)cc1OC (stereo not given) | 0.992 | 1.01 | 0.996 | 1.04 | 0.943 | 0.926 | 0.98 | 1.03 | 0.689 (active) | 0.948
26 | CCOP(=O)(OCC)Oc1ccc([N+](=O)[O-])cc1 | 1.03 | 0.988 | 1.03 | 0.91 | 1.06 | 1.02 | 1.04 | 1.05 | 0.999 | 0.986
27 | N#Cc1nn(-c2c(Cl)cc(C(F)(F)F)cc2Cl)c(N)c1S(=O)C(F)(F)F (stereo not given) | 1 | 1.01 | 0.981 | 0.951 | 0.974 | 0.811 | 0.98 | 0.93 | 0.714 (active) | 0.87
28 | COC(=O)c1ccccc1S(=O)(=O)NC(=O)Nc1nc(C)nc(OC)n1 | 0.975 | 0.963 | 0.958 | 1.05 | 0.913 | 0.934 | 0.933 | 1.07 | 0.977 | 0.962
29 | O=c1oc2ccccc2c(O)c1C1CCCc2ccccc21 (stereo not given) | 0.966 | 1.04 | 1.04 | 1.08 | 1.05 | 1 | 0.894 | 0.959 | 0.805 | 0.994
